According to PubChem BioAssay AID902 (National Center for Advancing Translational Sciences (NCATS), 2007):
Several values for one entry are separate records, joined by “and”; a condition that tells them apart may be missing. Identical values can stand only once. The whole screen tested about 130,000 compounds, of which about 1,900 (1.5%) were called active. Roughly 5% stayed inconclusive and do not appear here. This is one part of a sample in which actives are shown more often than they occur. Calls follow the shape of the dose curve; as a rule, active = well fitted cell-killing curve with a large enough effect; inconclusive = small, poorly fitted or top-dose-only effect; inactive = no such curve, though single readings can be large or run the other way. Some compounds were tested as several samples or in several runs, with calls that do not always agree.

Assay: qHTS Screen for Compounds that Selectively Target Cancer Cells with p53 Mutations: Cytotoxicity of p53ts Cells at the Nonpermissive Temperature; also: nearly all actives have a fitted effect of over 55% in size
Conditions: H1299-p53A138V viability at 39C, ATP luminescence, 24 h; series mostly up to 46.1 µM; activity change, negative = cell killing: at the top concentration
% is scaled to controls: 0 for no effect and ±100 for the full control effect; potency is read from the fitted curve at half-maximal effect.

SMILES | activity change, negative = cell killing | Potency
COc1ccc(OCC(=O)Nc2cccc(C(=O)OCc3cc(=O)n4nc(C)sc4n3)c2)cc1 | -9.88% (inactive) | –
COc1ccc2cc(-c3nc(Cl)c4c5c(sc4n3)CC(C)CC5)c(=O)oc2c1 (stereo unspecified) | 8.48% (inactive) | –
Cc1nc2ccn(Cc3cccs3)c(=O)c2cc1C(=O)NCc1ccc(Cl)cc1 | -19% (inactive) | –
Cc1ccc(-c2nc(S(=O)(=O)c3ccc(C)cc3)c(N3CCCCCC3)o2)cc1 | 6.8% (inactive) | –
CC(=O)Nc1ccc(S(=O)(=O)N2CCN(C(=O)c3ccccc3F)CC2)cc1 | 3.21% (inactive) | –
COC(=O)c1nc2ccccc2s1 | 5.71% (inactive) | –
Cc1nn2c3cc(N4CCOCC4)ccc3nc2c2ccccc12 | – | 2 µM (active)
CSc1nc(Nc2ccc(F)cc2)cc(-c2ccccc2)n1 | – | 12.6 µM (active)
CCOc1ccc(NC(=O)c2ncoc2-c2ccco2)cc1 | – | 7.94 µM (active)
CCc1ccc(CNC(=O)c2ccc(CS(=O)c3ccc(Br)cc3)o2)cc1 (stereo unspecified) | -14.8% (inactive) | –
Cc1cn(C)c(CC(=O)NCc2ccc(Cl)cc2)c1C(=O)O | -8.42% (inactive) | –
COC(=O)c1sc(NC(=O)c2csc3c2CCCC3)nc1C | 12.2% (inactive) | –
CCCCS(=O)(=O)c1oc(-c2cccs2)nc1S(=O)(=O)c1ccccc1 | – | 3.16 µM (active)
c1ccc(-n2ncc(-c3nn[nH]n3)n2)cc1 | -2.58% (inactive) | –
O=C(CN1C(=O)c2ccccc2S1(=O)=O)N1CCc2ccccc21 | – | 2 µM (active)
CN1CCC[C@@H]1CCO[C@](C)(c1ccccc1)c1ccc(Cl)cc1 | – | inactive and 12.6 µM (active)
CC(C)c1ccc(NC(=O)c2ccc3c(O)c(S(=O)(=O)c4ccccc4)c(=O)[nH]c3c2)cc1 | – | 6.31 µM (active)
CCOC(=O)c1c(S(=O)(=O)N2CCCC(C(=O)NCc3ccc(F)cc3)C2)c(C)n(CC)c1C (stereo unspecified) | -13.8% (inactive) | –
CCOC(=O)C1=C(c2ccc(OC)cc2)C(=O)c2ccccc2C1=O | – | 7.08 µM (active)
CC(C)c1ccc(NC(=O)c2cc(S(=O)(=O)N3CCc4ccccc4C3)ccc2F)cc1 | – | 31.6 µM (active)
O=C(CCOc1ccccc1)N(Cc1cccnc1)c1nc2ccc(Cl)cc2s1 | 2.01% (inactive) | –
O=C(NCC(c1ccc2c(c1)OCO2)N1CCN(c2ccccc2)CC1)C(=O)Nc1ccccc1F (stereo unspecified) | -23.6% (inactive) | –
c1ccc(-c2noc(-c3cccs3)n2)nc1 | – | 15.8 µM (active)
COc1cc(CNCCSc2nnnn2C)ccc1OCc1c(F)cccc1Cl | -22.3% (inactive) | –

SMILES | activity change, negative = cell killing | Potency
CCOC(=O)c1c(C)oc2nc(C)nc(Nc3ccc(CC)cc3)c12 | 12.3% (inactive) | –
Cc1ccc(S(=O)(=O)/N=C(/Nc2ccccn2)c2ccc(Cl)cc2)cc1 | -15.9% (inactive) | –
O=C(CSc1nnc(-c2ccccc2F)o1)Nc1cccc(C(F)(F)F)c1 | 8.67% (inactive) | –
CC1=C(c2ccc(Cl)cc2)S(=O)(=O)N=C1N1CCN(c2cc(C)ccc2C)CC1 | 0.663% (inactive) | –
Cc1cccc(N2CCN(C(=O)c3ccc4c(c3)CCN4S(=O)(=O)c3ccccc3)CC2)c1C | -24.6% (inactive) | –
CCc1ccc(CNC(=O)c2cc3cc4ccc(OC)cc4nc3o2)cc1 | 22.4% (inactive) | –
CN(C(=O)CN1C(=O)CCSc2ccc(S(=O)(=O)N3CCCC3)cc21)c1ccccc1 | -4.63% (inactive) | –
CCN(CC)S(=O)(=O)c1cccc(C(=O)Nc2ccccc2)c1 | -12% (inactive) | –
CCC(C)c1ccc2oc(-c3ccc(NC(=O)c4cc5ccccc5o4)cc3)nc2c1 (stereo unspecified) | 12.3% (inactive) | –
CCSc1ncc(Cl)c(C(=O)Nc2cc(C)ccc2C)n1 | -3.08% (inactive) | –
O=C(c1cc(-c2ccc(F)cc2)on1)N1CCN(c2ccc(F)cc2)CC1 | 9.22% (inactive) | –
CCCN(C(=O)Cn1cc(S(=O)(=O)N2CCN(c3ccccc3F)CC2)c2ccccc2c1=O)c1cccc(C)c1 | 11.6% (inactive) | –
COc1cccc(NC(=O)CSc2cc(=O)n(C)c3ccc(Cl)cc23)c1 | -18.7% (inactive) | –
CCOc1ccc(NC(=O)c2c(NCc3cccc(OC)c3OC)sc3c2CCC3)cc1 | 27.5% (inactive) | –
CCC(=O)NC(=Nc1nc2ccccc2s1)NC(=O)CC | – | 10 µM (active)
O=C(Cn1nnc(-c2ccccc2)n1)NCc1ccccc1 | 6.92% (inactive) | –
CC(NC(=O)c1cc(Sc2ccc(F)cc2F)nc2ccccc12)c1ccccc1 (stereo unspecified) | -22.5% (inactive) | –
COc1ccc(C(=O)Nc2nonc2-c2ccc(OC)c(OC)c2)cc1Cl | -26.9% (inactive) | –
Cc1nn2c(=O)cc(COC(=O)c3ccccc3NC(=O)COc3ccccc3C)nc2s1 | -9.66% (inactive) | –
c1csc(-c2nc(-c3ccncc3)no2)c1 | -9.47% (inactive) | –
CCOC(=O)C1CCN(c2csc3ccc(C)cc3c2=O)CC1 | -18.6% (inactive) | –
CCN1C(=O)c2ccccc2S(=O)c2ccc(C(=O)NCc3ccc(F)cc3)cc21 (stereo unspecified) | 1.95% (inactive) | –
O=C(c1cccc(Br)c1)N1CCN(Cc2cc(=O)n3nc(-c4ccccc4)sc3n2)CC1 | 8.96% (inactive) | –
Cc1sc(C2C(C#N)=C(N)N(c3cccc(Cl)c3)C3=C2C(=O)CCC3)cc1CN1CCOCC1 (stereo unspecified) | 7.17% (inactive) | –

SMILES | activity change, negative = cell killing | Potency
O=C(CCn1ccc2cc(S(=O)(=O)N3CCCC3)ccc21)NCc1cccc(Cl)c1 | -25.5% (inactive) | –
O=C(Cc1ccccc1)Nc1sc2c(c1C(=O)Nc1ccc(Br)cc1)CCC2 | 14.3% (inactive) | –
Cc1ccccc1-n1c(C)cc(/C=C2\NC(=O)NC2=O)c1C | – | 8.91 µM (active)
O=c1oc2cc(O)ccc2cc1-c1ccc(F)cc1 | 7.63% (inactive) | –
NC(=O)CSc1oc(-c2cccs2)nc1S(=O)(=O)c1ccccc1 | 11.5% (inactive) | –
Cc1ccc(Cl)cc1NC(=O)C1CCCN(c2cnccn2)C1 (stereo unspecified) | -7.25% (inactive) | –
COc1ccc(N2C(=O)CS(=O)(=O)C23C(=O)N(Cc2ccc(C)cc2)c2ccccc23)cc1Cl (stereo unspecified) | 21% (inactive) | –
Cc1noc(/C=C/N(C)C)c1S(=O)(=O)N1CCCC(C(=O)Nc2cccc(F)c2)C1 (stereo unspecified) | -0.583% (inactive) | –
CN1CCCC1CCO[C@@](C)(c1ccccc1)c1ccc(Cl)cc1 (stereo partly specified) | -25.6% (inactive) | –
Cn1c(=O)c2sccc2n2c(CCC(=O)NCc3ccccc3Cl)nnc12 | -15.6% (inactive) | –
COc1ccc(CCNC(=O)c2cc(-c3ccc4c(c3)OCO4)on2)cc1OC | -2.99% (inactive) | –
CN(C)S(=O)(=O)c1ccc(C(=O)N(Cc2cccnc2)c2nc3c(F)cc(F)cc3s2)cc1 | -14.5% (inactive) | –
Cc1cccc(-n2ccnc2SCC(=O)Nc2cc(C(F)(F)F)ccc2Cl)c1 | -21.3% (inactive) | –
CCCCOc1ccc(C(=O)N2CC(=O)Nc3ccc(Br)cc3C2c2ccc(F)cc2)cc1 (stereo unspecified) | 6.43% (inactive) | –
CCCN(CCC)C(=O)Cn1c(=O)n(-c2ccc(Cl)cc2)c(=O)c2c3c(sc21)CCCCC3 | -16.4% (inactive) | –
CCOC(=O)CNC(=O)c1cc2c(=O)n3cccc(C)c3nc2s1 | -21.7% (inactive) | –
CC(C)(C)c1ccc(C(=O)N2CCC(c3nc(-c4ccc(S(=O)(=O)N5CCCC5)cc4)no3)CC2)cc1 | -24.5% (inactive) | –
COc1ccccc1C(=O)Nc1c(C(=O)N(C)Cc2ccccc2)sc2nc(C)c(Cl)c(C)c12 | 12.2% (inactive) | –
CC1Cc2cc(S(=O)(=O)CCC(=O)Nc3ccc(F)c(Cl)c3)ccc2N1C(=O)C1CC1 (stereo unspecified) | -11.4% (inactive) | –
O=C(CN1CCN(c2ccccn2)CC1)N1CCc2ccccc21 | 19.6% (inactive) | –
COC(=O)Cc1cc(=O)n(-c2nc3ccccc3s2)[nH]1 | -2.65% (inactive) | –
O=C(O)c1ccc(Cn2c(SCc3ccc(F)cc3)nc3ccncc32)cc1 | -19.3% (inactive) | –
COc1ccc(Br)cc1CNC(=O)c1cc(=O)[nH]c2ccc(S(=O)(=O)N3CCCC3)cc12 | -16.2% (inactive) | –
COC(=O)c1ccc2c(=O)n(CC3CCCO3)c(=S)[nH]c2c1 (stereo unspecified) | 9.84% (inactive) | –

SMILES | activity change, negative = cell killing | Potency
CCn1cc2nc(SCc3ccccc3Cl)n(CCc3ccccc3)c(=O)c2n1 | -22% (inactive) | –
CCN(CC)S(=O)(=O)c1cc(C(=O)Nc2ccccn2)ccc1C | – | 12.6 µM (active)
O=C(Nc1c2c(nc3ccccc13)CCCC2)c1ccccc1Br | -2.5% (inactive) | –
CCC(CC)c1nnc(NS(=O)(=O)Cc2ccccc2)s1 | 2.97% (inactive) | –
COc1ccc(-c2nc(-c3ccccc3)no2)c(OC)c1 | – | 6.31 µM (active)
C=CCn1c(C)cc(C(=O)CN2C(=O)c3ccccc3C2=O)c1C | – | 12.6 µM (active)
CC(C)n1c(-c2cccs2)nc2ccccc21 | -17.5% (inactive) | –
O=C(COc1ccccc1F)Nc1ccc(C(=O)OCc2cc(=O)n3nc(C4CC4)sc3n2)cc1 | -13.1% (inactive) | –
CC(C)c1ccc(-c2nn[nH]n2)cc1 | – | 12.6 µM (active)
COc1ccc(Cn2c(=O)c3oc4ccccc4c3n(CC(=O)Nc3ccc(F)cc3F)c2=O)cc1 | -13.5% (inactive) | –
CCOC(=O)c1scc(-c2ccccc2)c1S(=O)(=O)Nc1ccccc1F | -11.6% (inactive) | –
CCOC(=O)c1ccc(NC(=O)c2nc(SCc3ccc(F)cc3)ncc2Cl)cc1 | -9.35% (inactive) | –
Cc1ccc(F)cc1NC(=O)c1cccc(N(C)C)c1 | -15.6% (inactive) | –
NC(=O)c1ccccc1NC(=O)c1ccccc1F | 5.04% (inactive) | –
CCN(CCCNC(=O)CSc1cc(=O)n(C)c2cc(Cl)ccc12)c1cccc(C)c1 | 3.74% (inactive) | –
COc1ccc(-n2cnc3cc(C(=O)NC4CCCC4)ccc32)cc1 | 14% (inactive) | –
Cc1ccccc1-c1nc(CS(=O)(=O)CC(=O)Nc2cc(Cl)cc(Cl)c2)c(C)o1 | – | 20 µM (active)
COc1cc(CNCCSc2nnnn2C)ccc1OCc1ccc(Cl)cc1Cl | – | 25.1 µM (active)
COc1ccc(NC(=O)CN2CCCN(Cc3ccccc3)S2(=O)=O)cc1 | -4.26% (inactive) | –
CC(C)c1nc(-c2ccccn2)no1 | -4.4% (inactive) | –
CCC(CC)c1nn2cc(-c3ccccc3)nc2s1 | – | 6.31 µM (active)
CN(C(=O)c1ccc2c(c1)N(Cc1cccc(Cl)c1)C(=O)c1ccccc1S2=O)C1CCCCC1 (stereo unspecified) | 15.2% (inactive) | –
CCCS(=O)(=O)c1ncc(Cl)c(C(=O)Nc2scc(-c3ccccc3)c2C(=O)OCC)n1 | – | 7.94 µM (active)
COc1ccc(N2CCN(C3=NS(=O)(=O)C(c4cccc(Br)c4)=C3C)CC2)cc1 | -1.65% (inactive) | –
